Data taken from PubChem BioAssay (NCATS).
Values joined by “and” are separate entries in the source; they are usually repeats but may differ in a detail not shown here. Equal values may be shown once. Inconclusive results are not listed. Some structures have more than one record in an assay (separate samples or runs), and their calls can disagree. Active and inactive are the calls of the source. Calls come from the whole dose curve; as a rule, active = well fitted curve in the direction sought with a large enough effect; inconclusive = small, poorly fitted or top-dose-only effect, or another doubt; inactive = no such curve, though single readings can be large; an effect the other way counts as inactive or inconclusive.

Columns and labels:
[1] = target: Cytochrome P450 3A7 (Homo sapiens) (UniProt P24462); assay: Cytochrome P450 family 3 subfamily A member 7 (CYP3A7) small molecule antagonists: luciferase biochemical qHTS assay (AID 1963596); note: % is set by controls: 0 for no effect and ±100 for the full control effect; nearly all actives have a fitted effect of over 40% in size
Method in brief: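 P450-Glo luminescent assay: CYP3A7 enzyme converts a proluciferin substrate to luciferin, detected by luciferase reagent; light proportional to activity. Compounds in DMSO preincubated 10 min with enzyme-substrate mix at room temperature, then NADPH regeneration added for 1 h.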

[2] = Viability qHTS for spleen associated tyrosine kinase inhibitor (SYKi) naive MV4-11 cells (AID 1963823); note: nearly all actives have a fitted effect of over 40% in size; note: potency is the fitted concentration of half-maximal effect
Method in brief: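 SYK inhibitor-naive MV4-11 cells, 500 per well, exposed to compounds for 72 hr at 37 C, 5% CO2. Viability read as CellTiter-Glo luminescence after 10 min at room temperature.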

[3] = Viability qHTS for spleen associated tyrosine kinase inhibitor (SYKi) drug resistant MV4-11 cells (AID 1963824); note: nearly all actives have a fitted effect of over 35% in size
Method in brief: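 CellTiter-Glo luminescence, read 10 min after reagent addition, reports viability after a 72 hr compound exposure. Cells are an MV4-11 line made resistant to SYK inhibition, seeded at 500 per well onto compound-containing plates.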

[4] = Cellular viability qHTS for adrenocortical cancer (ACC) cell line SW-13 (AID 1963989); conditions: SW-13 ACC cells viability, CellTiter-Glo, 48 h; activity (max response): stronger effect = lower value;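 note: cells grown in serum-free medium with ITS supplement; % is set by controls: 0 for no effect and ±100 for the full control effect; nearly all actives have a fitted effect of over 65% in size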
Method in brief: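 Here, serum-free SW-13 cultures were dosed up to 46 uM. Following 48 h, ATP-dependent luminescence (CellTiter-Glo) reported viable cells, and logistic modeling produced IC50 values.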

[5] = Quantitative highthroughput screen to assess conditional lethalithy of P12 Ichikawa cells grown in RPMI1640 with dialyzed fetal bovine serum (RPMI+ds) (AID 1963880); conditions: Potency: P12-Ichikawa viability;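 note: 100% = DMSO wells and 0% = empty wells on each plate; nearly all actives have a fitted effect of over 35% in size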
Method in brief: (§1)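 Each medium arm—HPLM with 10% dialyzed FBS, or RPMI1640 with 5 mM glucose and 10% untreated or dialyzed FBS—was screened against an 11-point, 3-fold compound titration for 48 h at 37 °C, with CellTiter-Glo luminescence as endpoint.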

[6] = Quantitative highthroughput screen to assess conditional lethalithy of P12 Ichikawa cells grown in RPMI1640 with untreated serum (RPMI+s) (AID 1963881); conditions: Potency: viability;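 note: series mostly up to about 46 µM; 100% = DMSO wells and 0% = empty wells without cells; nearly all actives have a fitted effect of over 35% in size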
Method in brief: as §1

[7] = Quantitative highthroughput screen to assess conditional lethalithy of SEM cells grown in Human Plasma-Like Medium with dialyzed fetal bovine serum (HPLM+ds) (AID 1963882); note: series mostly up to about 46 µM; nearly all actives have a fitted effect of over 35% in size
Method in brief: as §1

[8] = Quantitative highthroughput screen to assess conditional lethalithy of SEM cells grown in RPMI1640 with unreated serum (RPMI+s) (AID 1963883)
Method in brief: as §1

[9] = Quantitative highthroughput screen to assess conditional lethalithy of SEM cells grown in RPMI1640 with dialyzed fetal bovine serum (RPMI+ds) (AID 1963884)
Method in brief: as §1

[10] = Cellular viability qHTS for adrenocortical cancer (ACC) cell line NCI-H295R (AID 1963990);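 note: 0% = DMSO only wells and -100% = full killing with cytotoxic reference compound; nearly all actives have a fitted effect of over 60% in size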
Method in brief: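 Viability of NCI-H295R after 48 h of treatment (final up to 46 uM) measured through cellular ATP luminescence.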

Sequence of Cytochrome P450 3A7 (Homo sapiens) (P24462 whole entry, looked up): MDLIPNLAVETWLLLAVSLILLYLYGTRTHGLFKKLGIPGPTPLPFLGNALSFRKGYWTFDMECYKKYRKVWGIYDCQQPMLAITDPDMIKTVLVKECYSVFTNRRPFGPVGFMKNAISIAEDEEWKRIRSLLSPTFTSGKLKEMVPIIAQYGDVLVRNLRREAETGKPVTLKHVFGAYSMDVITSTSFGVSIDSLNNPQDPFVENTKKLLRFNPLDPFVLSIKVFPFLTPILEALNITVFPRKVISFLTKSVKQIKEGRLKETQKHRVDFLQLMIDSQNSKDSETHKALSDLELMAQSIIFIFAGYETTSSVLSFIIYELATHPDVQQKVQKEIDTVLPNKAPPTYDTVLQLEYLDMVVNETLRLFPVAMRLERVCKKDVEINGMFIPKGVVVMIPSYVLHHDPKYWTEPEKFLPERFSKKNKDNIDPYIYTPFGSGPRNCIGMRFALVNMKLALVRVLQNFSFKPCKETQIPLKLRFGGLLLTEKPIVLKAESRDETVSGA

CCOc1ncc(F)c(=O)[nH]1
inactive: Potency [1] | Potency [2] | Potency [3] | activity (max response) [4] 18.7%

CN1C(C(=O)Nc2ccccn2)=C(O)c2sccc2S1(=O)=O
inactive: Potency [1] | Potency [3] | Potency [5] | Potency [6] | Potency [7] | Potency [8] | Potency [9] | activity (max response) [4] 0.0862% and -19.6% | Potency [10]
750 nM (active) and inactive: Potency [2]

Cc1cccc(-c2nn3c(c2-c2ccnc4ccc(C(N)=O)cc24)CCC3)n1
inactive: Potency [1] | Potency [2] | Potency [3] | activity (max response) [4] 14.6%

CCCCC/C(C=O)=C\c1ccccc1
inactive: Potency [1] | Potency [2] | Potency [3] | activity (max response) [4] 6.34%

C[C@H]1NCc2cc(-c3ccc4c(=O)c(C(=O)O)cn(C5CC5)c4c3OC(F)F)ccc21
inactive: Potency [1] | Potency [2] | Potency [3] | activity (max response) [4] -8.27%

Nc1nc(-c2ccccc2)c(Br)c(=O)[nH]1
inactive: Potency [1] | Potency [2] | Potency [3] | activity (max response) [4] 0.407%

CCCC(O)C(CC)CO (centres undefined)
inactive: Potency [1] | Potency [2] | Potency [3] | activity (max response) [4] 8.36%

CCCCCCCCCCCCOS(=O)(=O)O
inactive: Potency [1] | Potency [2] | Potency [3] | activity (max response) [4] 4.63%

CC(=O)Nc1c(I)cc(I)c(C(=O)O)c1I
inactive: Potency [1] | Potency [2] | Potency [3] | activity (max response) [4] -1.35%

O=P(O)(O)OCC(O)CO (centres undefined)
inactive: Potency [1] | Potency [2] | Potency [3] | activity (max response) [4] 10.4%

O=C(O)c1ccc(OCCCOc2ccc(C(=O)O)cc2)cc1
inactive: Potency [1] | Potency [2] | Potency [3] | activity (max response) [4] 5.44%

C/C(=N\O)[C@@H](C)NCC(C)(C)CN[C@H](C)/C(C)=N/O
inactive: Potency [1] | Potency [2] | Potency [3] | activity (max response) [4] 8.19%
